In ChEMBL document CHEMBL3988442, “University of Dundee, Small-Polar-MMV Screening Library” (2021):
Among all 69,000 compounds or so, about 950 (1.4%) showed an effect of 50% or more. The sample as a whole holds a higher share of strong results than the screen did.

system: Mycobacterium tuberculosis; assay: Cornell M. t heat shock assay; format: functional, organism-based; set-up: dose or concentration left out as unconfirmed; note: in the data most compounds retested in dose-response had high values

Row | Structure (SMILES) | Percent Effect [%]
1 | CCN(CC)Cc1cn2c(n1)CN(C(=O)c1cnccn1)CC2.O=C(O)C(F)(F)F | -4.073
2 | COCC(=O)N1CCCC1c1cccc(Nc2ncc(C)s2)n1 (centres undefined) | 102.5
3 | Cc1noc(C)c1CCC(=O)NCCc1cccs1 | 11.5
4 | Cc1nc(C(C)NC(=O)NCc2nccn2CC(C)C)cs1 (centres undefined) | 0.1192
5 | O=C(NC1CCCC1)c1nc2c(o1)CN(C(=O)CCO)C2 | 6.229
6 | O=C(O)C(F)(F)F.O[C@@H]1CCN(CC2CC2)[C@H]1Cc1ccccc1 | -16.02
7 | Cc1ccc(CN2CC[C@H]3NC(=O)CC[C@@H]32)o1.O=C(O)C(F)(F)F | -7.125
8 | Cc1nc(CN(C)C)cc(N2CCCC(COc3ccc(F)cc3)C2)n1 (centres undefined) | 82.2
9 | Cc1ccc(C(=O)Nc2c(C(=O)N(C)C)nn(C)c2C)cc1 | -14.21
10 | COc1cccc(Nc2nc(C3CCNCC3)c3ccccn23)c1.Cl | 10.85
11 | CCN1CCn2c(C)cnc2C12CCN(C(=O)COC)CC2.O=C(O)C(F)(F)F.O=C(O)C(F)(F)F | -13.45
12 | CCS(=O)(=O)NC[C@]12COC[C@H]1CN(Cc1cccc(OC)c1)C2.O=C(O)C(F)(F)F | -11.48
13 | CC(=O)Nc1c(C)noc1/C=C\c1ccc(C)c(S(=O)(=O)NC2CC2)c1 | 14.26
14 | CC(C)CC(=O)Nc1ccc2c(c1)ncn2CC(=O)NCCN(C)C | 65.51
15 | O=C(O)C(F)(F)F.O=C(O)[C@]12CCCN(C3CCOC3)C[C@H]1CN(c1nncs1)C2 (some centres undefined) | 32.9
16 | O=C(NCCc1cccnc1)c1nc2c(s1)CCCN2C(=O)C1CC1.O=C(O)C(F)(F)F | 31.31
17 | CCN(CC)CCN1CC[C@H]2OCC[C@@]2(C(=O)N2CCOCC2)C1.O=C(O)C(F)(F)F.O=C(O)C(F)(F)F | 6.776
18 | CCN1CCc2nc(N3CCOCC3)nc(NC(C)C)c2C1 | 8.22
19 | COc1cccc(CNC(Cc2cccs2)c2nc(C)c(C)s2)c1OC.Cl (centres undefined) | -9.078
20 | N#CC1CCCN(c2nc(-c3ccccc3)nc3c2CCNCC3)C1 (centres undefined) | -9.181

Row | Structure (SMILES) | Percent Effect [%]
21 | C[C@H]1CN(c2ccccn2)C[C@@]12CCN(Cc1cccnc1)C2=O.O=C(O)C(F)(F)F.O=C(O)C(F)(F)F | -8.389
22 | CC(CN1CCOCC1)OC(=O)c1ccccc1I.Cl (centres undefined) | -19.16
23 | CCN(CC)C(=O)CN(C)C(=O)c1ccc(-c2ccsc2)nc1C | -2.005
24 | Cc1cc(C)n(CC2CCCCN2CC(=O)Nc2nncs2)n1 (centres undefined) | 69.77
25 | O=C(O)C(F)(F)F.O=C(O)C(F)(F)F.c1cnc(N2C[C@H]3CN(CC4CCOC4)C[C@H]3C2)nc1 (some centres undefined) | -39.47
26 | CC(C)CNc1nc(C(=O)/N=c2\[nH]nc(C(C)(C)C)s2)cs1 | 29.68
27 | CNc1oc(-c2ccc(S(=O)(=O)N(C)C)o2)nc1C#N | -18.56
28 | CC1CN(CC2CCCCC2)CCN1c1ccc2nncn2n1 (centres undefined) | 16.09
29 | CN[C@H]1CC[C@]2(CC1)CNC(=O)c1cc(C)ccc1O2 | -8.947
30 | COc1cc(-c2ccc(F)c3c2OC(CN)C3)cc(OC)c1OC (centres undefined) | -5.435
31 | CN(Cc1nccs1)c1nc(-c2ccccn2)nc2c1CCNCC2 | 47.94
32 | CN1CC(=O)N(c2cnn(C)c2)CC12CCN(CC1CC1)C2.O=C(O)C(F)(F)F.O=C(O)C(F)(F)F (centres undefined) | -40.13
33 | Cn1cc(C2CCCN2CCc2nc3ccccc3c(=O)[nH]2)cn1 (centres undefined) | 2.636
34 | c1ccc(-c2nc3c(c(NCc4n[nH]c5c4CCC5)n2)CCNC3)cc1 | 105.2
35 | Cc1nc(C)n(CC2CCCN(c3ncnc4ccsc34)C2)n1 (centres undefined) | 56.12
36 | CC(C)N(CCNc1nc(C2CCCC2)nc2c1cnn2C)C(C)C | 102.6
37 | Cc1nc(C(Cc2ccsc2)NC(=O)CN2CCOCC2)sc1C (centres undefined) | -3.287
38 | COCCn1cc(C(=O)N2CCCC2c2cc(C)on2)c2ccccc21 (centres undefined) | -20.39
39 | COc1ccc(NC(=O)C2OC(c3cccs3)=NN2C(C)=O)cc1OC (centres undefined) | 54.99
40 | COc1ccc(C)cc1CNC(=O)C1=NN(c2ccccc2)C(=O)CN1 | 30.82

Row | Structure (SMILES) | Percent Effect [%]
41 | COC(=O)N1C[C@H]2CC[C@@H]1CN(Cc1cscn1)C2 | 1.905
42 | Cc1n[nH]cc1CNC(C(=O)N1CCCCC1)c1ccccc1 (centres undefined) | -8.652
43 | CS(=O)(=O)Cc1ccccc1NCc1cc(Cl)ccc1Cl | -12.17
44 | COCCNC(=O)Cn1c(-c2ccc(Cl)cc2)nc(C)c(CCO)c1=O | 50.09
45 | COC1CN(C(=O)CC2CCCC2)CCC(=O)N(C)c2ccccc21 (centres undefined) | 50.44
46 | Cc1cnn(CCNCc2nc(-c3ccsc3)oc2C)c1 | -4.227
47 | Cc1nc(C2(O)CCCNCC2)sc1CCOc1ccc(F)cc1.Cl (centres undefined) | -29.66
48 | Cc1nc2cc(=O)[nH]n2c(C)c1CC(=O)NC(C)C | -0.1861
49 | COCC(=O)NC[C@H]1CC[C@H](c2ccnc3ncnn32)CC1 | 20.19
50 | CC(C)[C@H](N)CC(=O)Nc1nc(-c2cnc(N3CCOCC3)nc2)cs1.Cl | -24.08
51 | CN1CCC(CNC(=O)c2cccc(NC(N)=O)c2)c2ccccc21 (centres undefined) | 13.83
52 | CCCc1nc(N2CCCCCC2)c2c(n1)c(C)nn2CC | 50.35
53 | CC(C)OCCCN(Cc1cnn(C)c1)Cc1ccccn1.O=C(O)CC(O)(CC(=O)O)C(=O)O | -10.12
54 | Cc1noc(C)c1C(=O)N1CCOC2(COCCN(C(C)C)C2)C1.O=C(O)C(F)(F)F (centres undefined) | 7.392
55 | COc1cccc(C(=O)NC(c2ccccn2)[C@H]2CC[C@H](CN)CC2)c1 (some centres undefined) | 14.74
56 | Cc1ccc(N2CCC3(CCN(C(=O)c4ccsc4)C3)CC2)nn1.O=C(O)C(F)(F)F | -20.48
57 | CC(C)(C)c1ccc(OCC(=O)O)c(CN2C[C@H]3C[C@H](O)C[C@H]3C2)c1 | -6.021
58 | CC(C)N(C(=O)Cn1c(-c2ccco2)cc2cccnc21)C(C)C.Cl | 22.85
59 | c1ccc(COC2CCN(c3cncc(-n4cccn4)n3)CC2)cc1 | 53.35
